The results in this text go back to PubChem BioAssay.

Molecules are shown by their SMILES.

Chain of Follistatin-related protein 3 (Homo sapiens) (O95633 whole entry, looked up): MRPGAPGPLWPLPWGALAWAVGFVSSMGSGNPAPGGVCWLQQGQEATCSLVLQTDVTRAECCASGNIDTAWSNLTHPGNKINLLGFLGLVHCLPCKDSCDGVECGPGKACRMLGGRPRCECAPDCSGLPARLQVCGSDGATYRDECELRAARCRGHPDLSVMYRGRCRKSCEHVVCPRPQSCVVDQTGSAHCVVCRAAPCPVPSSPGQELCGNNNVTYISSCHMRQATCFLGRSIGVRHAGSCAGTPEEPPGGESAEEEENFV

The test has as its target Follistatin-related protein 3 (Homo sapiens) (UniProt O95633). Nature of the test: compounds binding follistatin-related protein 3 – biochemical, small-molecule microarray, 635 nm fluorescence, primary screen (AID 1105).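 Further: score merges emission near 667 nm and signal to noise per printed spot across three slides.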 As to conditions: FSTL3 binding, higher = more signal.
In turn, `COc1ccc([Si](C)(C)[C@@H]2[C@@H](CC(=O)N3CCC[C@H]3CO)O[C@]3(C(=O)N(C)c4c(Br)cc(C)cc43)[C@H]2C)cc1` came in with a composite z-score of 1.42.
As for `CN(C)CCCCCCNC(=O)[C@H]1C[C@H]2C(=O)N[C@@H](CCCCN)C(=O)N2[C@H]1c1ccc(O)cc1`, the figure is 1.65; as for `COCC(=C=CC[C@H](O)c1ccc(OCCO)cc1)C[C@H](O)c1cc(Cl)cc(Cl)c1O`, 1.11.
Regarding `COc1cc(C(O)C2C=CC3C(=O)N(c4ccccc4)C(=O)C3N2Nc2ccc(C#N)cc2)cc(OC)c1OC` (stereo not given), the composite z-score stood at 1.25.
`N#Cc1ccc(NN2C(C(O)c3ccc([N+](=O)[O-])cc3)C=CC3C(=O)N(c4ccccc4)C(=O)C32)cc1` (stereo not given) showed a composite z-score of 0.422.
For `CC(=O)NCCCC[C@@H]1NC(=O)[C@@H]2C[C@H](C(=O)NCCCCCCNC(=O)CS)[C@H](c3ccc(O)cc3)N2C1=O`, the composite z-score is -0.353.
As for `CCOC(=O)C[C@H]1[C@H](OC(=O)Cc2ccc3c(c2)OCO3)[C@@H](NC(=O)c2ccc(-c3ccccc3)cc2)c2cc(OCCCO)ccc2N1C(=O)c1ccccc1`, the figure is 0.612; as for `O=C1O[C@@H](c2ccccc2)[C@@H](c2ccccc2)N2[C@@H](c3ccccc3OCCO)[C@]3(C(=O)Nc4ccc(C#CC5(O)CCCCCC5)cc43)[C@@H](C(=O)Nc3nc4ccccc4s3)[C@H]12`, 0.996.
As for `Cc1ccccc1C(O)C1C=CC2C(=O)N(C)C(=O)C2N1N1CCCCC1` (stereo not given), the figure is 0.621; as for `COCCOC(=O)N1C(=O)[C@@]2(c3ccccc31)[C@H](C(=O)Nc1nc3ccccc3s1)[C@H]1C(=O)O[C@H](c3ccccc3)[C@H](c3ccccc3)N1[C@@H]2c1ccc(OCCO)cc1`, 1.11; as for `CC(C)C[C@@H]1NC(=O)[C@H]2C[C@@H](C(=O)NCCCCCNC(=O)CS)[C@@H](c3cccc(OCCO)c3)N2C1=O`, 1.36.
As for `COc1ccc(C#Cc2ccc3c(c2)[C@]2(C(=O)N3)[C@H](c3ccc(O)cc3)N3[C@H](c4ccccc4)[C@H](c4ccccc4)OC(=O)[C@H]3[C@@H]2C(=O)NC[C@H](O)c2ccccc2)cc1`, the figure is 0.801; as for `O=C1OCC=C[C@H]2OC34C=CCN(c5ccc(Cl)cc5)C(=O)[C@H]3N(CCCCCCO)C(=O)[C@@H]4[C@@H]12` (stereo not given in full), -1.58; as for `C=CCOC(=O)[C@H]1[C@@H]2C(=O)O[C@@H](c3ccccc3)[C@@H](c3ccccc3)N2[C@@H](c2ccc(OCCOC(=O)[C@@H]3C[C@@H]4C(=O)N5CCC[C@H]5C(=O)N4[C@@H]3c3ccc(O)cc3)cc2)[C@]12C(=O)Nc1ccccc12`, 1.21.
`CCCC[C@H]1OB(O)C[C@H]2C1=C(C)C[C@H]1C(=O)N(Cc3ccccc3)C(=O)[C@H]12` registered a composite z-score of 1.25.
As for `CCCC[C@@H]1C[C@H]1[C@@H](NC(=O)c1ccc(-c2ccccc2)cc1)c1ccc(-c2ccccc2)cc1`, the figure is 1.39; as for `COCC(=C=CC[C@@H](O)c1ccc(CO)o1)CCO`, 0.574; as for `Cc1ccc(S[C@]2(C(=O)NCc3ccccc3)CC(=O)N(Cc3ccccc3Cl)[C@@H]2c2ccc(CO)cc2I)cc1`, -0.689.
As for `CC=CC(O)C1C=CC2C(=O)N(c3ccccc3)C(=O)C2N1Nc1ccc(C(C)C)cc1` (stereo not given), the figure is 1.3.
`COCCOC(=O)N1C(=O)[C@@]2(c3ccccc31)[C@H](C(=O)NC[C@H](O)c1ccccc1)[C@H]1C(=O)O[C@H](c3ccccc3)[C@H](c3ccccc3)N1[C@@H]2c1ccc(OCCO)cc1`: the composite z-score is 1.51.
`[N-]=[N+]=NCc1ccccc1C[C@@]1(C(=O)NCC(O)CO)N=C(c2ccc(OCCCO)cc2)O[C@@H]1c1ccccc1CN=[N+]=[N-]` (stereo not given in full) showed a composite z-score of -0.203.
As for `COc1ccc(C#Cc2ccc3c(c2)[C@]2(C(=O)N3)[C@H](C(=O)NC[C@H](O)c3ccccc3)[C@H]3C(=O)O[C@H](c4ccccc4)[C@H](c4ccccc4)N3[C@@H]2c2ccccc2OCCO)cc1`, the figure is 1.16; as for `COC(=O)[C@@]1(Cc2ccccc2)[C@H]2c3cc(C(=O)N(C)C)n(Cc4cc(C)n(C)n4)c3C[C@H]2CN1C(=O)c1ccccc1`, 0.642; as for `C#CCN(C(/C=C/c1ccccc1)CO)C(C(=O)O)c1ccccc1` (stereo not given), -0.435.
As for `COc1ccc([Si](C)(C)[C@@H]2[C@@H](CCn3cc([C@H](O)c4ccccc4)nn3)O[C@]3(C(=O)N(Cc4cccc(N5CCOC5=O)c4)c4ccccc43)[C@H]2C)cc1`, the figure is -0.995; as for `Cc1ccc(S[C@]2(C(=O)O)CC(=O)N(C3Cc4ccccc4C3)[C@@H]2c2ccc(CO)cc2I)cc1`, -0.75.
As for `CCOC(=O)C[C@H]1[C@H](OC(=O)c2ccc(-c3ccccc3)cc2)[C@@H](NC(=O)Cc2ccc(OC)cc2)c2cc(OCCCO)ccc2N1C(=O)c1ccc2ccccc2n1`, the figure is 0.367; as for `COc1ccc([Si](C)(C)[C@@H]2[C@@H](CC(=O)N(CCO)Cc3ccccc3)O[C@]3(C(=O)N(C)c4ccccc43)[C@H]2C)cc1`, 1.39.
The compound `O=c1cccc(C=Cc2ccccc2)o1` registered a composite z-score of -0.657.
As for `O=C1OCC=C[C@H]2OC34C=CCN(c5ccc6ccccc6c5)C(=O)[C@H]3N(CCCO)C(=O)[C@@H]4[C@@H]12` (stereo not given in full), the figure is -0.699; as for `COCCOC(=O)N1C(=O)[C@@]2(c3cc(C#CC4=CCCCC4)ccc31)[C@H](C(=O)N1CCc3cc(OC)c(OC)cc3C1)[C@H]1C(=O)O[C@H](c3ccccc3)[C@H](c3ccccc3)N1[C@@H]2c1ccccc1OCCO`, 1.
As for `COCCOC(=O)N1C(=O)[C@@]2(c3cc(C#CCC(C(=O)OC)C(=O)OC)ccc31)[C@H](c1ccccc1OCCO)N1[C@H](c3ccccc3)[C@H](c3ccccc3)OC(=O)[C@H]1[C@@H]2C(N)=O`, the figure is 1.13; as for `CC(C)OC(=O)CC(=O)CC(O)c1ccc(C#N)cc1` (stereo not given), 0.078.
As for `COC(=O)[C@@]1(Cc2ccc(OC)cc2)[C@H]2c3cc(C(=O)N(C)C)n(Cc4c(OC)[nH]cc(C)c4=O)c3C[C@H]2CN1C(=O)c1ccccc1`, the figure is 0.037; as for `O=C1C[C@@](C(=O)NC2CC2)(c2ccc([N+](=O)[O-])cc2)[C@@H](c2ccc(CO)cc2)N1CC12CC3CC(CC(C3)C1)C2`, 0.925.
